Test results: the supplement of paper PMC7411054
Counter-ions that a name gives are not always drawn.

Assays:
Test in all cases: lowest phenotypically active concentration; higher = less potent
Settings in all cases: treatment time: 24 h
HepG2-ACTB-RAB5A = tested on: HepG2-ACTB-RAB5A
Outline: (§1)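 Fifteen reporter lines derived from A549, HepG2 and WPMY1 cells by gene editing, carrying BFP for segmentation plus GFP and RFP/FusionRed markers, were exposed to 0.3, 1, 3 or 9 µM for 24 h in four wells each and imaged live. Live-cell features from each well were normalised to solvent control wells. A well set counted as deviating when ≥3 of 4 wells lay beyond the 95th percentile of control Euclidean distances, and as reproducible when the median replicate Pearson correlation exceeded the 95th percentile of non-replicates. Phenotypic activity was assigned only when both criteria were met.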

HepG2-CANX-COX4 = tested on: HepG2-CANX-COX4
Outline: as §1

HepG2-GM130-SQSTM1 = tested on: HepG2-GM130-SQSTM1
Outline: as §1

HepG2-TP53BP1-CLTA = tested on: HepG2-TP53BP1-CLTA
Outline: as §1

HepG2-TUBA1B-RELA = tested on: HepG2-TUBA1B-RELA
Outline: as §1

WPMY1-ACTB-RAB5A = tested on: WPMY1-ACTB-RAB5A
Outline: as §1

WPMY1-CANX-COX4 = tested on: WPMY1-CANX-COX4
Outline: as §1

WPMY1-GM130-SQSTM1 = tested on: WPMY1-GM130-SQSTM1
Outline: as §1

WPMY1-TP53BP1-CLTA = tested on: WPMY1-TP53BP1-CLTA
Outline: as §1

WPMY1-TUBA1B-RELA = tested on: WPMY1-TUBA1B-RELA
Outline: as §1

Measured: lowest phenotypically active concentration

FC(F)(F)c1ccc(/C=C/c2nc(COc3ccc(CCCCn4ccnn4)cc3)co2)cc1
≤ 0.3 µM: HepG2-ACTB-RAB5A | HepG2-CANX-COX4 | HepG2-GM130-SQSTM1 | HepG2-TP53BP1-CLTA | HepG2-TUBA1B-RELA

COc1ccc2c(NC(=O)Nc3cccc(C(F)(F)F)n3)ccnc2c1
3 µM: HepG2-TUBA1B-RELA | WPMY1-GM130-SQSTM1
9 µM: HepG2-ACTB-RAB5A | HepG2-GM130-SQSTM1 | HepG2-TP53BP1-CLTA
not listed: WPMY1-TUBA1B-RELA
1 µM: all other assays above

O=C1NC(=O)C(c2ccccc2[N+](=O)[O-])=C1Nc1ccc(O)c(Cl)c1
3 µM: HepG2-TP53BP1-CLTA | HepG2-TUBA1B-RELA
9 µM: HepG2-ACTB-RAB5A | HepG2-CANX-COX4 | HepG2-GM130-SQSTM1 | WPMY1-ACTB-RAB5A

C#Cc1cccc(Nc2ncnc3cc(OCCOC)c(OCCOC)cc23)c1 [erlotinib]
9 µM: HepG2-TP53BP1-CLTA
3 µM: HepG2-ACTB-RAB5A | HepG2-CANX-COX4 | HepG2-GM130-SQSTM1 | HepG2-TUBA1B-RELA

Cc1cc(Nc2cc(N3CCN(C)CC3)nc(Sc3ccc(NC(=O)C4CC4)cc3)n2)[nH]n1
≤ 0.3 µM: all assays above

COc1cc(N2CCC(O)CC2)ccc1Nc1cc(Nc2ccccc2S(=O)(=O)C(C)C)c2cc[nH]c2n1 [Mps1-IN-1 dihydrochloride]
9 µM: WPMY1-ACTB-RAB5A
1 µM: HepG2-TUBA1B-RELA
3 µM: WPMY1-GM130-SQSTM1 | WPMY1-TP53BP1-CLTA
not listed: WPMY1-TUBA1B-RELA
≤ 0.3 µM: all other assays above

COc1cc(C[C@H]2C(=O)OC[C@@H]2Cc2ccc(OC)c(OC)c2)ccc1O [Arctigenin]
9 µM: HepG2-ACTB-RAB5A | HepG2-CANX-COX4 | HepG2-GM130-SQSTM1
1 µM: HepG2-TP53BP1-CLTA | HepG2-TUBA1B-RELA

Nc1ccc(-c2cccc3c(=O)cc(N4CCOCC4)oc23)cc1
9 µM: HepG2-CANX-COX4 | HepG2-TP53BP1-CLTA | HepG2-TUBA1B-RELA | WPMY1-TP53BP1-CLTA | WPMY1-TUBA1B-RELA
3 µM: all other assays above

COc1cc2ncnc(Nc3ccc(O)c(Br)c3)c2cc1OC
9 µM: HepG2-CANX-COX4 | HepG2-GM130-SQSTM1
not listed: WPMY1-TUBA1B-RELA
3 µM: all other assays above

C=CC(=O)N1CCC[C@@H](n2nc(-c3cccc(C(=O)Nc4ccc(C(C)C)c(C)c4)c3)c3c(N)ncnc32)C1
3 µM: WPMY1-CANX-COX4 | WPMY1-GM130-SQSTM1 | WPMY1-TUBA1B-RELA
9 µM: WPMY1-TP53BP1-CLTA
1 µM: all other assays above

NCC(=O)Nc1ccc(-n2nc(C(F)(F)F)cc2-c2ccc3c(ccc4ccccc43)c2)cc1
3 µM: HepG2-GM130-SQSTM1
≤ 0.3 µM: WPMY1-ACTB-RAB5A | WPMY1-TP53BP1-CLTA | WPMY1-TUBA1B-RELA
1 µM: all other assays above

CCC1=C[C@@H]2CN(C1)Cc1c([nH]c3ccccc13)[C@@](C(=O)OC)(c1cc3c(cc1OC)N(C)[C@H]1[C@@](O)(C(=O)OC)[C@H](OC(C)=O)[C@]4(CC)C=CCN5CC[C@]31[C@@H]54)C2 [vinorelbine]
≤ 0.3 µM: all assays above

Cc1cc(/N=N/c2ccc(S(=O)(=O)Nc3ccccn3)cc2)c(N)cc1O
3 µM: HepG2-CANX-COX4 | HepG2-GM130-SQSTM1 | WPMY1-ACTB-RAB5A | WPMY1-GM130-SQSTM1
9 µM: all other assays above

COc1cc(/C=C/c2ccc(OC)cc2OC)cc(OC)c1
3 µM: HepG2-ACTB-RAB5A | HepG2-CANX-COX4 | HepG2-GM130-SQSTM1 | HepG2-TP53BP1-CLTA | HepG2-TUBA1B-RELA
1 µM: all other assays above

Cc1c(NC(=O)OC[C@@H]2COCCN2)cn2ncnc(Nc3ccc4c(cnn4Cc4cccc(F)c4)c3)c12
9 µM: HepG2-CANX-COX4 | WPMY1-GM130-SQSTM1 | WPMY1-TP53BP1-CLTA
1 µM: HepG2-GM130-SQSTM1 | HepG2-TUBA1B-RELA
3 µM: all other assays above

O=C(O)c1ccc(Nc2ncc3c(n2)-c2ccc(Cl)cc2C(c2c(F)cccc2F)=NC3)cc1
3 µM: WPMY1-CANX-COX4
9 µM: WPMY1-GM130-SQSTM1
≤ 0.3 µM: all other assays above

O=C(CCCCSc1nc(-c2ccc(-c3ccccc3)cc2)cc(=O)[nH]1)NO
≤ 0.3 µM: all assays above
